From PubChem
Hits are enriched below; roughly 2.7% of the tested compounds scored in any of these assays.
ClpP mod: qHTS Assay for Activators of ClpP; ATP-dependent Clp protease proteolytic subunit (Bacillus subtilis (strain 168)), P80244; purified B. subtilis ClpP, FRET peptide cleavage, 20 min; Potency, µM (titrated, usually from 57.5 µM), inactives show at the highest dose activity change, negative = active; hit rate 1.9% among 340,000; AID 651965, 2013; active = well fitted falling curve with a large enough effect; inconclusive = small, poorly fitted or top-dose-only effect; inactive = no such curve, though single readings can be large or run the other way; also: potency is read from the fitted curve at half-maximal effect; the source files actives as falling curves though it sought activators and does not explain the sign; nearly all actives have a fitted effect of over 65% in size
Target sequence (P80244 whole entry, looked up): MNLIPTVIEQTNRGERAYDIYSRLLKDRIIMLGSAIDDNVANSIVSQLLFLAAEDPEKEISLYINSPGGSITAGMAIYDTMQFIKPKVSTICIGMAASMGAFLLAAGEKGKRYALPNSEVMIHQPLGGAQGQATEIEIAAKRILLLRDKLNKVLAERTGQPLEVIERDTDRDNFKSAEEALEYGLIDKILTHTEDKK
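ClpP 10 microg/mL final, pH 8 Tris/KCl buffer with BSA, glycerol, Tween-20; compound pinned in; FRET-FV substrate; RT 20 min; Ex320/Em430; ΔFRET vs ADEP 5.8 microM, DMSO, no enzyme.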
gsp antagonist: qHTS for Antagonists of gsp, the Etiologic Mutation Responsible for Fibrous Dysplasia/McCune-Albright Syndrome: qHTS; hit rate 0.4% among 340,000; Potency, µM (doses to about 76.9 µM), without a hit: at the highest dose activity change, negative = inhibition, usual class: inhibitors; gsp-mutant cells, cAMP HTRF, 30 min; calls by dose curve; cell line not stated here;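 also: intracellular cAMP measured with PDE inhibitor Ro 20-1724 present during compound exposure; potency is read from the fitted curve at half-maximal effect; % is scaled to controls: 0 for no effect and ±100 for the full control effect; nearly all actives have a fitted effect of over 65% in size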
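G418-selected cells were plated in DMEM/10% FBS for 16-24 h at 37C, then treated with compounds plus the PDE inhibitor […] (300 uM solution added) for 30 min at 37C. Intracellular cAMP was measured by HTRF after 30 min lysis at room temperature.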
RXFP1 antag: qHTS Assay for Antagonists of the Relaxin Receptor RXFP1; HEK293-RXFP1, relaxin-stimulated cAMP HTRF, 30 min; active compounds read low; activity change, negative = inhibition, % at 57.5 µM; hit rate 0.59% among 350,000;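 active = activity change of -60% or lower, but not beyond a set lower limit; inconclusive = change between -60% and -40%, or beyond the set limit; inactive = change above -40%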; also: % is scaled to controls: 0 for no effect and ±100 for the full control effect
Akt phos inh: HTS Assay for Inhibitors of Akt Phophorylation: Primary Screen | Neuro2A IGF-stimulated pAkt S473 HTRF, 20 min; active compounds read low | activity change, % for hits at 50 µM | hit rate 0.32% among 360,000 | AID 651550, 2012; in the data active = activity change below about -80%; inconclusive = mostly about -51% to -80%; also: % is scaled to controls: 0 for no effect and ±100 for the full control effect
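Single-point screen (50 µM final compound) in Neuro2A cells stimulated 20 min with 6 nM IGF at 37 deg C. After lysis, Ser473-phosphorylated Akt read by HTRF (ex 330 nm, em 615/665 nm) as the 665/615 ratio.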
RXFP1 agonist: qHTS Assay for Agonists of the Relaxin Receptor RXFP1; Relaxin receptor 1 (Homo sapiens), Q9HBX9; HEK293T-RXFP1 cAMP TR-FRET, 30 min; response scale: percent of porcine relaxin response, buffer zero; Potency, µM (highest dose often 57.5 µM), for inactives: at the top dose activation, most hits filed as activators; hit rate 0.3% among 370,000; active = well fitted activation curve with a large enough effect; inconclusive = small, poorly fitted or top-dose-only effect; also: potency is read from the fitted curve at half-maximal effect; % is scaled to controls: 0 for no effect and ±100 for the full control effect; nearly all actives have a fitted effect of over 60% in size
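HEK293T cells stably expressing RXFP1 were pretreated with the PDE4 inhibitor Ro 20174, exposed to compounds for 30 min at 37C, lysed, and cAMP was read by TR-FRET. Data normalized to buffer (basal) and 29 nM porcine relaxin (100%).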
gsp ag: qHTS for Agonist of gsp, the Etiologic Mutation Responsible for Fibrous Dysplasia/McCune-Albright Syndrome: qHTS; AID 624287, 2012; gsp mutant cells, cAMP HTRF, 30 min; hit rate 0.13% among 340,000; Potency, µM (titrated, usually from 76.9 µM), for the others: top-dose activation (cAMP increase), usual class: activators; active = well fitted activation curve with a large enough effect; inconclusive = small, poorly fitted or top-dose-only effect, or another doubt; inactive = no such curve, though single readings can be large or run the other way; cell line not stated here;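 also: phosphodiesterase inhibitor Ro 20-1724 added with compounds to block cAMP breakdown; potency is read from the fitted curve at half-maximal effect; nearly all actives have a fitted effect of over 60% in size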
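Cells stably selected in G418 were plated at 2000/well, grown 16-24 hr, then given compounds in DMSO with the PDE inhibitor […] (300 uM solution added) for 30 min at 37C; cAMP was read by HTRF.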
* = called active by the depositor; i = inactive; u = inconclusive; x = not tested or not shown; [ ] = remark or other dose.

SMILES	ClpP mod	gsp antagonist	RXFP1 antag	Akt phos inh	RXFP1 agonist	gsp ag
Cc1cc(OCC(=O)Nc2ccc(C(=O)OC3CCCCC3)cc2)cc(C)c1Cl	1%	x	7	x	3%	x
CCOC(=O)c1cnc(-n2nc(C)cc2C)nc1NCc1ccccc1	-16%	35µM*	-25	i	1%	5%
Cc1ccc([N+](=O)[O-])cc1NC1OC(CO)C(O)C1O (stereo not given)	0%	4%	5	i	1%	1%
COc1ccc(NC(=O)c2cc3c(s2)-c2c(C)cccc2OC3)c(OC)c1	-11%	x	-22	x	0%	x
Cc1ccccc1NC(=O)CSc1cn(CC(=O)N2CCCC2)c2ccccc12	0%	x	-3	x	0%	x
CCCN1CCN(C(=O)Cn2c(-c3cccs3)cc3ccccc32)CC1	32µM*	x	-3	x	5%	x
COc1cccc(-c2nnc(SC(C(=O)c3c[nH]c4ccccc34)c3ccccc3)n2C)c1 (stereo not given)	x	u	-77*	i	0%	-4%[15.4 µM]
Cc1ccc(-c2c3c(=O)n(C)c(=O)n(C)c3c3cnc4ccccc4n23)cc1	u	x	5	x	2%	x
Cc1ccc(-c2nc3cc(Cl)ccc3o2)cc1	35µM*	25%	-1	i	-2%	12%
Cc1ccc(S(=O)(=O)c2c(C)cc(C)nc2Cl)cc1	-1%	9%	x	i	-1%	-9%
CCCc1cc(=O)[nH]c(SCC)n1	1%	8%	-10	i	1%	-18%
COc1ccc(C)cc1NC(=O)c1cc(S(=O)(=O)NC2CCCCCC2)ccc1F	-27%	x	-5	x	-2%	x
COc1ccc(C(=O)Sc2ccc(C)cc2)cc1OC	-1%	11%	-4	i	3%	u
CCC(C)NCCCOc1ccc(Cl)cc1C(C)(C)C (stereo not given)	-10%	14%	8	i	0%	1%
CN(Cc1ccccc1)C(=O)C1CCCN(Cc2ccc(Cl)cc2)C1 (stereo not given)	11µM*	12%	-29	i	0%	u
Cc1ccc(-c2cnc3c(c2)C(=O)N([C@H](C)CO)C[C@@H](C)[C@@H](CN(C)C(=O)Cc2ccccc2)O3)cc1	-24%	x	-3	i	x	26%
OCC[C@@H]1C[C@H](O)[C@@H](O)[C@@]2(OCc3cc(C(F)(F)F)ccc32)O1	2%	x	6	i	x	-39%
Cc1ccc(-c2ccccc2NC(=O)CS(=O)CC(=O)Nc2ccc(C)c(Cl)c2)o1 (stereo not given)	0%	-3%	-9	i	4%	-26%
CC(=O)c1c(C)[nH]c(C(=O)Nc2cccc(S(=O)(=O)N(C)c3ccccc3)c2)c1C	x	32µM*	-30	i	-1%	0%
CN[C@H](C)CCC=C(C)C	-4%	x	x	x	x	x
CCCCn1c(C)cc2c(c1=O)C1O[C@](CCCC)(Cc3cc(C#N)ccc31)O2	x	x	x	x	-2%[11.5 µM]	x
CCOC(=O)c1cc(OC)c2cccc(CN3CCCC(C)(C(=O)NCCOC)C3)c2c1 (stereo not given)	-16%	x	x	i	x	x
Cc1ccc(NC(=O)c2ccc3c(c2)N(CC(=O)N2CCCCC2)C(=O)C(C)(C)O3)cc1	2%	-14%	-22	-121%*	0%	4%
CN1CC2=Cc3ccccc3OC23Oc2ccccc2C=C3C1	3.5µM*	11%	-35	i	1%	-50%
COc1ccc(Cl)cc1NC(=O)c1c(NCc2cccs2)sc2c1CCCC2	-5%	x	-9	x	2%	x
SMILES	ClpP mod	gsp antagonist	RXFP1 antag	Akt phos inh	RXFP1 agonist	gsp ag
COc1cc(C#N)ccc1OCC(=O)Nc1cccc(S(=O)(=O)N2CCCC2)c1	-3%	-9%	12	i	5%	4%
O=C1CS(=O)(=O)C2(C(=O)N(Cc3ccccc3)c3ccccc32)N1c1ccccc1 (stereo not given)	1%	x	x	x	0%	x
COC(=O)c1cc(NC(=O)c2c(Cl)nc3sccn23)cc(C(=O)OC)c1	-3%	1%	-10	i	8%	4%
Cc1cc(=O)[nH]c(SCc2nc3ncccn3c2Br)n1	28µM*	6%	24	i	u	u
Cc1ccc(-c2nc3ncccc3o2)cc1NC(=O)C(C)(C)C	5%	-11%	-1	i	3%	-13%
Cc1ccc(S(=O)(=O)N2CC(O)CC2C(=O)O)cc1 (stereo not given)	35µM*	-9%	3	i	2%	36%[15.4 µM]
c1ccc2sc(-c3ccc4c(c3)OCO4)nc2c1	2%	-3%	-14	-112%*	7%	17%
Cc1cc(C(=O)Nc2sc(C)c(-c3ccc(F)cc3)c2C(N)=O)no1	13µM*	5%	-22	x	1%	-15%
COc1cccc(CN(C)C(=O)c2ccc(COc3ccc(Cl)cc3)cc2)c1OC	x	-16%	-6	i	-2%	-29%
Cc1cnc2c(C)cccc2c1C	-12%	x	x	x	x	x
COc1ccc(/C(C)=C/C(=O)O)c(OC)c1	x	x	-3	x	x	x
Cc1ccc(-c2nc(N)sc2-c2ccccc2)cc1C	-10%	-8%	-84*	i	2%	2%
COc1nc(-c2ccccc2)ccc1-c1noc(-c2ccco2)n1	32µM*	-10%	-9	i	0%	-3%
COc1ccc(C2(C)NC(=O)N(CC(=O)Nc3ccc(-c4nc5ccc(C)cc5s4)cc3)C2=O)cc1 (stereo not given)	x	9%	4	i	6%	29%
Cc1cccc(CN2C(=O)c3ccccc3Sc3ccc(C(=O)N4CCCC4)cc32)c1	-2%	x	-112*	x	3%	x
C[C@@]12CCC=C[C@H]1[C@H](c1ccc(F)c(/C=C/c3ccccc3)c1)N(Cc1ccccc1)C2=O	28µM*	2%	x	i	2%	x
COc1ccc(C(=O)Nc2nc3ccccc3s2)cc1	-5%	u	-66*	i	2%	7%
CC/C(=C\c1ccc(C(=O)OC)cc1)c1cc(OC)cc2oc3ccccc3c12	4%	x	x	x	x	x
OC(C[n+]1cccc(Br)c1)c1ccccc1 (stereo not given)	-12%	x	x	x	x	x
COc1ccc2c(Cl)c(C(=O)NN)sc2c1	0%	7%	-15	i	-2%	-24%
Cc1ccc(OCC(=O)N2CCN(c3nnc(-c4ccc(C)cc4)c4ccccc34)CC2)cc1	1%	35µM*	-5	i	0%	1%
